From the supplement of paper PMC6555819

Key:
Test in all cases: PBM binding z-score (relative to random genomic background probes); higher = stronger binding; sequences stand for … in GC…GCGATTGACAGCGTAGAATGAAGG
[1] = system: FXR:RXRa (NR concentration 270 nM, RXRa partner concentration 90 nM)
In short: (§1)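 Antibodies against each partner of ligand-free nuclear receptor dimers (one per run) detected binding on custom Agilent 4×180K protein-binding microarrays after 1 h incubation. The double-stranded probes had 34-nt variable regions carrying direct-repeat seeds, single-nucleotide variants, half-site ablations and random human genomic background sequences. Binding z-scores, from regression-normalized fluorescence, use the random background probes as reference.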

[2] = system: LXRa:RXRa (NR concentration 270 nM, RXRa partner concentration 90 nM)
In short: as §1

[3] = system: LXRa homodimer (NR concentration 270 nM)
In short: as §1

[4] = system: LXRb:RXRa (NR concentration 270 nM, RXRa partner concentration 90 nM)
In short: as §1

[5] = system: LXRb homodimer (NR concentration 270 nM)
In short: as §1

[6] = system: PPARa:RXRa (NR concentration 270 nM, RXRa partner concentration 90 nM)
In short: as §1

[7] = system: PPARg:RXRa (NR concentration 180 nM, RXRa partner concentration 90 nM)
In short: as §1

[8] = system: PPARg:RXRa 270nM:90nM, anti-RXR (NR concentration 270 nM, RXRa partner concentration 90 nM)
In short: as §1

[9] = system: PPARg:RXRa 30nM:10nM, anti-RXR (NR concentration 30 nM, RXRa partner concentration 10 nM)
In short: as §1

[10] = system: PPARg:RXRa 90nM:30nM, anti-RXR (NR concentration 90 nM, RXRa partner concentration 30 nM)
In short: as §1

Sequence | PBM binding z-score [1] | PBM binding z-score [2] | PBM binding z-score [3] | PBM binding z-score [4] | PBM binding z-score [5] | PBM binding z-score [6] | PBM binding z-score [7] | PBM binding z-score [8] | PBM binding z-score [9] | PBM binding z-score [10]
GCGCCTGGGGCATCAGCAGGTTACCATAACTTAA | -0.344 | -0.299 | -0.446 | 0.294 | -1.19 | 0.454 | 0.0238 | -0.488 | -0.952 | -0.927
ATATGTAGGGTACATCCGGGTCATTCAGGCTATG | 1.96 | 2.96 | 1.43 | 2.4 | 1.27 | 3.89 | 4.04 | 3.53 | 1.46 | 2.33
TCTCGGAGGACACGAAGGTCAGGGCTTTCCAGAG | 1.55 | 1.29 | 0.139 | 1.17 | -0.91 | 2.13 | 0.576 | 1.75 | 2.15 | 1.9
TATACAGGGTCAAAGGCCACAGTACGAATGTCGA | 7.15 | 6.26 | 2.88 | 5.26 | 2.68 | 6.52 | 9.43 | 8.36 | 7.28 | 8.74
TATACAGGGTCAAAGGCCAGATTACGAATGTCGA | 7.37 | 6.22 | 2.78 | 4.95 | 2.24 | 6.15 | 8 | 7.46 | 5.15 | 7.09
CCATACGGGTCACTGACAGGTTATAGCATTTGGA | 4.49 | 4.04 | 0.394 | 3.31 | 0.0673 | 4.83 | 3.92 | 3.76 | 1.43 | 2.41
CCTATTAGTTGACCGTAAGGGCAACCGAAGCTCG | 1.88 | 0.908 | 0.863 | 0.769 | 0.64 | 0.834 | 0.00382 | 0.48 | -0.271 | -0.155
CGTCAAAGTTCAACTAAGGTAACGTAGAGCACGC | 7.03 | 5.95 | 4.18 | 4.04 | 1.71 | 5.1 | 5.31 | 5.6 | 2.54 | 4.47
CCTACTGGGCCAAGGACATTGATCAGTCAAAGCA | -0.284 | -0.572 | -0.118 | -0.778 | -0.99 | -0.141 | 0.757 | 0.967 | 0.164 | 0.46
TCGAGGAGGTTACCAATGGGGCATTCAGCTTTCT | 0.893 | 2.72 | -0.21 | 2.47 | -0.369 | 2.29 | 0.171 | 1.2 | 1.46 | 1.09
ATCTCTAGGTAAGACTCAGTCCAGTGAAGAACGC | 0.392 | 0.554 | -0.00583 | -0.0175 | 0.668 | -0.0468 | 0.17 | 0.258 | 0.405 | 0.142
TCGAGTAGGTTACCAATGGGGCATTGAGCTTTCT | 0.162 | 1.38 | -0.99 | 0.479 | -1.11 | 0.992 | 0.256 | 1.26 | 1.03 | 1.16
ATCTCTAGATAAAGATAGTTCAGTGAATGCAAAT | -0.281 | 0.122 | 0.343 | 0.191 | 0.206 | -0.0361 | 0.872 | 0.0626 | 0.338 | 0.179
TTTTGTAGATCAATAGAGGTTAAGAAAGTGCGCT | 0.883 | 3.94 | 1.12 | 1.9 | 0.26 | 2.02 | 0.38 | 1.37 | 1.13 | 1.41
TCTAATAGTTGATTAGGGCAACCGAAACAGCGGA | -0.0644 | 0.461 | -0.078 | 0.136 | -0.225 | 1.23 | 0.375 | 1.85 | 3.3 | 2.53
TCTCGGAGGACACGAAAGGTAAGAGCTCGACATC | 0.311 | -0.0644 | -0.636 | -0.242 | -1.12 | 0.039 | 0.278 | 0.941 | 2.19 | 1.28
CGTCAAAGTTCATCTAAGGTAACGTAAAGCACGC | 6.89 | 6.38 | 4.65 | 4.03 | 2.11 | 4.73 | 4.57 | 5.27 | 2.69 | 4.22
AGAATGAGGTTACCAAAGATCGGGGAAACGCTTG | 1.75 | 4.95 | -0.394 | 2.39 | -0.29 | 3.28 | 2.29 | 2.42 | 0.813 | 1.48
TGAATGAGGTTATAAGAACAGGGAACGTTGCAAA | 1.63 | 1.18 | -0.262 | 1.03 | 0.118 | 2.32 | 1.33 | 1.6 | 0.909 | 1.08
CCGACTGGGGCAAGGTTATCATAACGCACAGCCA | 0.246 | 0.372 | -0.203 | 0.586 | -1.17 | 1.56 | 2.69 | 3.04 | 0.861 | 2.36
CCTAGTTGGTCAGGAGGTCAAACACCGGATATGA | 4.57 | 4.4 | 3.59 | 4.03 | 1.06 | 4.55 | 3.32 | 3.96 | 1.67 | 3.26
TCTTGTAGATCAAGAAGGTTAAGAAAGCCTGAGT | 0.542 | 0.704 | -0.24 | 0.833 | -0.584 | 1.44 | -0.11 | 1.65 | 2.96 | 2.31

Sequence | PBM binding z-score [1] | PBM binding z-score [2] | PBM binding z-score [3] | PBM binding z-score [4] | PBM binding z-score [5] | PBM binding z-score [6] | PBM binding z-score [7] | PBM binding z-score [8] | PBM binding z-score [9] | PBM binding z-score [10]
GCTGCTAGGTCAACTGATGGTCAGGTAAAGCTCG | 4.16 | 2.9 | 0.318 | 2.37 | 0.0406 | 3.7 | 2.95 | 3.33 | 0.765 | 1.9
ATCTCTCGGTAAAGTTCAGTGAAAGATCGATAGA | 1.03 | 1.46 | 1.39 | 1.3 | 1.34 | 1.6 | 1.08 | 2.68 | 1.12 | 2.32
CAAATTAGGTCAAGAGGTCAAAGTCCGCTTCCCG | 7.34 | 6.64 | 6.19 | 6.05 | 2.41 | 6.6 | 9.93 | 8.63 | 8.32 | 9.12
ATCTCTAGATAACAAGTTCAGTGAAAGAGAGGAC | 0.459 | 0.495 | 0.398 | 0.384 | 0.4 | 0.365 | 0.657 | 0.541 | 0.363 | 0.315
ATATGTAGGTTCTCGGGTCATTCAGTTTGCGCAT | 2.58 | 2.33 | 1.35 | 2.78 | 0.765 | 3.89 | 3.39 | 3.71 | 1.14 | 2.94
ACAGACAGGGGATGAAGGTAACTCAGGCTATCAT | 0.0429 | -0.217 | -0.0262 | 0.454 | 0.563 | 0.414 | 0.8 | -0.0093 | -0.0639 | -0.0825
TTACCAAGGTGAAAGGCCGTTGATGCACGCCTTG | 0.494 | 0.431 | -0.517 | 0.397 | -0.951 | 2.49 | 3.77 | 4.98 | 2.95 | 4.9
TGTTGTAGATCAGCAGGTTAAGAAAGCTGGCCAA | -0.297 | -0.297 | -0.591 | -0.397 | -0.822 | -0.205 | -0.588 | 0.116 | -0.287 | -0.0252
CGAACTAGCTCATCCAGGACAGTGAATACATTGA | -0.123 | -0.399 | 0.0441 | -0.293 | -0.166 | -0.4 | 0.522 | -0.572 | 0.105 | 0.154
TCATATAGGTAAACAGGTGAAAGCCCGTAAGTTA | 0.95 | 1.13 | 0.0822 | 0.763 | -0.22 | 2.4 | 2.7 | 3.37 | 3.79 | 3.69
AGTCAAAGTTCACTTGGTAACGTAAGATTCAGCT | 4.85 | 5.05 | 3.34 | 3.4 | 1.63 | 3.85 | 5.08 | 5.79 | 2.52 | 4.52
ATCGAAAGGTCGACGGGGTGAGTATACACCGTTT | 4.95 | 3.54 | 0.287 | 3.23 | 0.368 | 4.57 | 3 | 3.48 | 0.859 | 2.28
ATCTCGAGGTAAAAGTTCAGTGAATCCCGAGGAT | 1.26 | 1.85 | 0.551 | 1.28 | 0.304 | 3.44 | 5.01 | 5.51 | 4.17 | 5.67
ATACCAAGGTGATCGTGAGCTCGTTGATACTAAC | 0.125 | -0.0736 | -0.322 | 0.0963 | -0.116 | 0.174 | 0.373 | -0.151 | -0.316 | -0.0822
CCTTACGGGTCACGGACAGGTTATAGCATTTGGA | 6.85 | 5.09 | 0.422 | 4.42 | 0.0189 | 6.01 | 6.38 | 6.56 | 3.37 | 5.44
AGAATGAGGTTACCAAAGATCAGGGAGACGCTTG | 2.11 | 6.33 | -0.321 | 3.23 | -0.156 | 3.38 | 2.8 | 2.92 | 1.02 | 2.15
CCTACTGGGCCATCATGTCATTGATATCAACGTT | -0.0902 | -0.142 | -0.139 | 0.0528 | -0.132 | 0.932 | 1.49 | 2.01 | 0.718 | 1.35
CCTACTGGGCCAAAGGTCATTGATTCCAATGCTC | 4.82 | 5.3 | 4.17 | 4.72 | 0.913 | 6.33 | 12 | 10.5 | 10.7 | 11.4
TTACCAAGGTGTAAGGTCGTTGATGCACGCCTTG | 0.533 | 0.628 | -0.156 | 0.478 | -0.764 | 2.06 | 2.4 | 4.03 | 1.99 | 3.46
CGAACTAGGCCAGAACAGGACAGTGAAGGATGAT | -0.345 | -0.433 | -0.144 | -0.816 | -0.951 | 0.499 | 1.22 | 0.225 | 0.233 | 0.37
TGTCAAAGTTCAAAGTTAACGTAAGTATCCACAC | 6.94 | 6.38 | 5.46 | 4.6 | 2.99 | 5.59 | 8.27 | 7.38 | 5.04 | 7.29
AGAATGAGGTTTTTAAGATCAGGGAATTGCGGTC | -0.295 | -0.436 | -0.308 | -0.234 | -0.216 | 0.0197 | 0.144 | 0.00452 | 0.119 | -0.139
